# Source: the supplement of paper PMC8728848
# Shown is part of a subset that was picked to be rich in the strongest signals.
# B1: PX9961J-bvu-499-24-499 (Bacteroides vulgatus) (protein)
# chain: LNTDPSTAVPSDDAIKNIDDAQVALNGIYRLASAHSYYGDNYLYYADCRGEDVQARINKGAGRRVSPYYFFDVTADDNFNITLVWNQPYKVIHQANSLIEKLDAGNAGNARPEEVARIKSEALAMRGLALFDLTRLFGMPYTLDNGASLGVPIEIQTTLEDHAPERNTVAQCYEQVLKDLNDALGGLTKEKHDAYMNYWSVKALLSRVYLYMNDNENALKCAEEVINDNGGIYRLFTHDEYPSVWGKDFNSESLFEFYFTMSEPSGGSGGEGAPMVYADNVKDWNNLILTKAYLDLLNEDPEDVRHVFPHLPENAVADTLPVAAKGQPKYLIKYPGKSGSVTDAVSTVNPQDNDLCILRLSEVYLNAAEAAFKIGNTEKALTYLNAIVTRANPAKSVTSADLSLERILKERRKELVGEGHAFFDYMRNGKSVDRSGGWHLTMPEDARVIAPSDPRVALPIPQTEIDANPNIVQNPR
# What was measured:
# Experiment in all cases: glycan array binding signal (z-score within array); higher = stronger binding
# Conditions in all cases: glycan notation: IUPAC condensed, linker removed
# [1] = molecular target: Neu5Ac(a2-3)Gal(b1-4)GlcNAc(b1-2)[Neu5Ac(a2-3)Gal(b1-4)GlcNAc(b1-4)]Man(a1-3)[GlcNAc(b1-4)][Neu5Ac(a2-3)Gal(b1-4)GlcNAc(b1-2)[Neu5Ac(a2-3)Gal(b1-4)GlcNAc(b1-6)]Man(a1-6)]Man(b1-4)GlcNAc(b1-4)GlcNAc
# In short: (§1)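 Glycan array binding is given as a within-array Z-score, which can be read as non-binding when negative. The arrays, 3228 of them, came from the Consortium for Functional Glycomics database and were retained only where the protein sequence was available. Z-scores were averaged across arrays of the same protein sequence at different concentrations or buffers and across linkers.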
# [2] = molecular target: Neu5Ac(a2-3)Gal(b1-4)[Fuc(a1-3)]GlcNAc(b1-6)[Gal(b1-3)]GalNAc
# In short: as §1
# [3] = molecular target: Neu5Ac(a2-3)[GalNAc(b1-4)]Gal(b1-4)GlcNAc(b1-3)GalNAc
# In short: as §1
# [4] = molecular target: Neu5Ac(a2-6)Gal(b1-4)GlcNAc(b1-2)Man(a1-3)Man(b1-4)GlcNAc(b1-4)GlcNAc
# In short: as §1
# [5] = molecular target: Neu5Ac(a2-6)Gal(b1-4)GlcNAc(b1-3)[Neu5Ac(a2-6)Gal(b1-4)GlcNAc(b1-6)]GalNAc
# In short: as §1
# [6] = molecular target: Neu5Ac(a2-8)Neu5Gc(a2-3)Gal(b1-4)GlcNAc
# In short: as §1
# [7] = molecular target: Neu5Ac9Ac(a2-3)Gal(b1-4)GlcNAc
# In short: as §1
binder,measurement,setting,value
B1,glycan array binding signal (z-score),[1],-0.208
same,glycan array binding signal (z-score),[2],-0.279
same,glycan array binding signal (z-score),[3],-0.342
same,glycan array binding signal (z-score),[4],0.368
same,glycan array binding signal (z-score),[5],-0.732
same,glycan array binding signal (z-score),[6],19
same,glycan array binding signal (z-score),[7],-0.319
